Screening results (PubChem)
Sampled rows, rich in hits. Any-hit rate of the full collection: about 8.5%.
Coupling enz = coupling enzyme interference in Giardia aldolase counter-screen. coupling enzyme system counterscreen, AmpLite Red fluorescence. activity change, negative = inhibition, % at 58.2 µM, hits read low. 0.67% of 290,000 active. AID 2472; in the data active means activity change below about -30%
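Final compound at 57.5 uM, incubated 10 min at RT with coupling enzyme reagent (glyceraldehyde-3-phosphate), then 20 min with substrate and AmpLite Red detection. Fluorescence read at 525/598 nm; tests interference with the coupling assay, not aldolase inhibition.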
NPSR antagonist = blocks cAMP signaling of the human neuropeptide S receptor; Q6W5P4; CHO-NPSR cells, cAMP TR-FRET, antagonist mode; Potency, µM (series often up to 38.3 µM), hits mostly inhibitors; 1% of 220,000 active; AID 1461; active means well fitted curve in the direction sought with a large enough effect; inconclusive means small, poorly fitted or top-dose-only effect, or another doubt; inactive means no such curve, though single readings can be large; an effect the other way counts as inactive or inconclusive; further: nearly all actives have a fitted effect of over 50% in size
Target sequence (Q6W5P4 whole entry, looked up): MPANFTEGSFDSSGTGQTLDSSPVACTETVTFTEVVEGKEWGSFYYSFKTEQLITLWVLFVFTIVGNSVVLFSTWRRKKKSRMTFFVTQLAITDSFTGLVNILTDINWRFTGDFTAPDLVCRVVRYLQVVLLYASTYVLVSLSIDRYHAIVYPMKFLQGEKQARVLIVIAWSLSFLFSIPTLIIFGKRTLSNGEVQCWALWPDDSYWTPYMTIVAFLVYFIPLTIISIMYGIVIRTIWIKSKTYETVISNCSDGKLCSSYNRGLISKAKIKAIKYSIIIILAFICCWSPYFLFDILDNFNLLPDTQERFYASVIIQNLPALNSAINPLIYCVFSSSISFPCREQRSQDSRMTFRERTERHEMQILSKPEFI
ALDH1A1 inh = ALDH1A1 (human) enzyme inhibition | 7.3% of 220,000 active | P00352 | Purified ALDH1A1, NADH fluorescence, propionaldehyde substrate | Potency, µM (highest dose often 75.3 µM), most hits filed as inhibitors
RGS12 GoLoco inh = blocks human Gai1 binding to RGS12 GoLoco peptide, red readout; Potency, µM (top dose mostly 61.6 µM), usual class: inhibitors; 0.44% of 230,000 active; P63096; Gai1:RGS12 GoLoco peptide FP, rhodamine, 10 min; active means well fitted inhibition curve with a large enough effect, not every such curve was filed as active; inactive means no such curve, though single readings can be large or run the other way; further: nearly all actives have a fitted effect of over 30% in size
KDM4E inh = blocks human JMJD2E demethylase activity; Potency, µM (highest dose often 57.1 µM), actives largely listed as inhibitors; JMJD2E catalytic domain, FDH-coupled NADH fluorescence (FDH is formaldehyde dehydrogenase); 1.6% of 230,000 active; B2RXH2; further: nearly all actives have a fitted effect of over 50% in size
Target sequence (B2RXH2 1-337 limits assumed): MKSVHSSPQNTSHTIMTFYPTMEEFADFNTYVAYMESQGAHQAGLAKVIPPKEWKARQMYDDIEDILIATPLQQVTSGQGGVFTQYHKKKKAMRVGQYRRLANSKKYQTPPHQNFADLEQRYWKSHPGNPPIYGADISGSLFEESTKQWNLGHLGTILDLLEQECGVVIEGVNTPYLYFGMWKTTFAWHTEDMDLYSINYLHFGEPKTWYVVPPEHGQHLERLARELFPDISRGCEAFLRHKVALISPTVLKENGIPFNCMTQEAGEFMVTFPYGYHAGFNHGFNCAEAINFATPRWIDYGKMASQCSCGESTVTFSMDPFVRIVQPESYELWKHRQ
Sfp PPTase inh = Sfp phosphopantetheinyl transferase inhibition | Q9F4F7 | 3.5% of 310,000 active | Biochemical Sfp PPTase activity, qHTS | Potency, µM, hits mostly inhibitors | AID 1490; active means well fitted curve in the direction sought with a large enough effect; inconclusive means small, poorly fitted or top-dose-only effect, or another doubt; inactive means no such curve, though single readings can be large; an effect the other way counts as inactive or inconclusive;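 further: the enzyme is Sfp with the accession as filed and its product quenches rhodamine fluorescence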
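Fluorescence-quenching assay: 15 nM Sfp-PPTase preincubated 15 min at room temperature with compound, then 5 uM rhodamine-CoA and 12.5 uM BHQ-2-labelled YbbR peptide added. Fluorescence (ex 525/em 598 nm) read at start and after 30 min; difference gives rate.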
Hits are given with their value; – = inactive; ? = inconclusive; · = no result shown; ! = a repeat was not active; [ ] = remark or other dose. Unless noted, the call rests on the fitted dose curve; in most records, active means well fitted inhibition curve with a large enough effect (not every such curve was filed as active); inconclusive means small, poorly fitted or top-dose-only effect, or another doubt; inactive means no such curve, though single readings can be large or run the other way.

SMILES	Coupling enz	NPSR antagonist	ALDH1A1 inh	RGS12 GoLoco inh	KDM4E inh	Sfp PPTase inh
Cc1cccc(NC(=O)NCCc2ccc(Cl)cc2)c1	–	–	35µM	–	–	–
COc1ccccc1N1CCN(C(=O)c2ccccc2N(C)S(=O)(=O)c2ccc(C)cc2)CC1	·	·	·	·	·	–
O=C1OC(c2ccccc2)=C/C1=C/N1CCCCC1	–	–	10µM	–	–	?
COc1ccc(CNC(=O)C(OC(=O)c2ccco2)c2ccc(OC)cc2)cc1 (configuration not stated)	–	–	6.3µM	–	–	–
CC(C)(C)c1[nH]nc2c1C(c1ccc(OC(=O)c3ccco3)cc1)C(C#N)=C(N)O2 (configuration not stated)	–	–	4.47µM	–	–	–
CC1(C)OC(=CC=Nc2ccc(Cl)cc2)OC1(C)C	–	?	·	–	–	?
Cn1c(-c2ccncc2)nc2ccccc21	–	·	·	·	·	–
C/C(=N\NC(=O)COc1ccc([N+](=O)[O-])cc1)C(C)(C)C	–	–	20µM	–	–	–
C=CCOC(=O)C1=C(C)NC(SCC(=O)Nc2ccc(C)c(Cl)c2)=C(C#N)C1c1ccco1 (configuration not stated)	–	–[7.67 µM]	?	–	?	35µM
Cc1nc2sc(C(N)=O)c(N)c2c2c1CCCC2	–	–	·	–	?	79.4µM
COc1ccc(NC(=S)Nc2ccccc2)c(OC)c1	–	–	?	–	–	–
CNc1ncnc2ccc(-c3ccccc3C)cc12	–	·	–	–	·	–
CCOc1ccc(/C(O)=C2/C(=O)C(=O)N(c3ccccn3)C2c2ccc(F)cc2)c(C)c1 (configuration not stated)	–	·	·	·	·	–
O=C(c1cc(-c2ccccn2)nc2c(Cl)cccc12)N1CCN(S(=O)(=O)c2ccccc2)CC1	–	–	16µM	–	–	–
COc1ccc(CCn2c(=S)[nH]c3cc(C(=O)NCc4ccco4)ccc3c2=O)cc1OC	–	–	0.0501µM	–	–	–
CCN1CCN(C(CNS(=O)(=O)c2ccc(Br)cc2)c2cccnc2)CC1 (configuration not stated)	·	·	·	·	·	–
Cc1ccc(-c2nn(CCC(=O)NN3CCOCC3)c(=O)c3ccccc23)cc1	–	–	?	–	–	–
Cc1nn(CCC(N)=S)c2nc(-c3cccs3)cc(C(F)(F)F)c12	–	–	13µM	–	?	22µM
Cc1ccc(S(=O)(=O)Nc2cc(-c3nn(C)c(=O)c4ccccc34)ccc2N2CCOCC2)cc1	–	–	22µM	–	–	–
CN(C)c1ccc2c(O)cc(=O)n(C)c2c1	-36.8	?	?	–	?	–
CN(CC(=O)NCc1ccc(F)cc1)Cc1ccc(Br)cc1	–	·	·	·	·	–
O=C(NC1CCCC1)c1ccc2nc(-c3ccco3)c(-c3ccco3)nc2c1	-30	–	–	·	–	6.3µM
Cc1cc(C)cc(-n2c(C)cc(/C=N/NC(=O)CSc3ncccn3)c2C)c1	–	?	28.2µM	–	–	–
O=C(NCc1ccccc1)c1cc[n+](Cc2ccccc2)cc1	–	–	–	–	–	–
O=C(NC(=S)N1CCOCC1)c1ccc([N+](=O)[O-])cc1	–	–	–	–	?	–
SMILES	Coupling enz	NPSR antagonist	ALDH1A1 inh	RGS12 GoLoco inh	KDM4E inh	Sfp PPTase inh
Cc1cc(Cl)c(S(=O)(=O)N2CCCCCC2)cc1OCC(=O)NC1CCCCC1	–	?	?	–	–	–
CCOC(=O)c1cnc(-n2nc(C)cc2C)nc1NC1CCCCC1	–	?	25µM	·	–	?
Cc1cc(NS(=O)(=O)c2ccc(NC(=O)c3ccc(Cl)cc3[N+](=O)[O-])cc2)no1	–	·	·	·	·	–
Cc1cccc(NS(=O)(=O)c2cc(C(=O)N3CCCCCC3)ccc2C)c1	–	·	·	·	·	–
CC(=O)NC(=S)NNC(=O)COc1ccc([N+](=O)[O-])cc1	–	–	22µM	–	–	–
O=C(Cc1ccccc1Cl)NC1(O)C(=O)c2ccccc2C1=O	–	–	1.1µM	–	–	–
COc1cccc(N2CCN(c3cnc4ccccc4n3)CC2)c1	–	–	?	–	–	79µM
N#C/C(=C\c1c[nH]c2ccccc12)C(=O)c1ccc(O)c(O)c1	·	–	?	–	2.24µM	·
CCNC(=O)c1ccc(CSc2ccc(Cl)cc2)cc1	–	–	–	–	–	–
CCCCCC(=O)N(CN1C(=O)CCC1=O)c1ccccc1	–	–	–	–	–	–
CCC[n+]1c(C)sc2c(OC)ccc(OC)c21	–	–	–	–	?	3.98µM
Cc1cc(C)c(C#N)c(SCS(=O)Cc2ccc(Cl)cc2)n1 (configuration not stated)	–	–	?	–	–	–
OCC1CCCC(n2cnc3c(=S)nc[nH]c32)O1 (configuration not stated)	–	–	?	–	–	16µM
COc1ccccc1NC(=O)C1CCCN(c2cnccn2)C1 (configuration not stated)	–	·	·	·	·	–
CC1CCN(Cc2c(C#N)c3ccccc3n2C)CC1	–	?	32µM	–	?	–
S=c1nc[nH]c2c1ncn2C1CCCC1	–	–	?	–	–	11µM
CN(C)c1ccc(C(=S)Nc2ccccc2)cc1	–	–	?	–	–	–
CC12C=C(/C=C/c3ccc(C(F)(F)F)cc3)C(C)(C1)C(c1ccc(C(F)(F)F)cc1)CC2=O (configuration not stated)	–	·	–[13.5 µM]	·	·	–
O=C(CCN1CCCCC1)Nn1c(=S)[nH]c2ccccc2c1=O	–	–	–	–	–	50µM
CCc1nnc(NC(=O)c2cc(-c3ccccn3)nc3ccc(Br)cc23)s1	–	·	·	·	·	–
COCc1nnc(NC(=O)CSc2ccccc2)s1	–	–	–	–	–	–
COC(=O)c1cnn(-c2ccc(Cl)cc2)c1/C=N/NC(N)=S	–	–[7.67 µM]	·	–	–	–
COCCCN=C1NN=C(c2cc(C)n(-c3ccccc3)c2C)CS1	–	–	8.9µM	–	–	–
CN(C(=S)SCc1ccccc1)C1CCS(=O)(=O)C1 (configuration not stated)	–	–	–	–	–	–
O=C(O)Cn1cnc2scc(-c3ccccc3)c2c1=O	–	·	·	·	·	–
O=C(NCC(=O)N1CCN(C(=O)c2ccco2)CC1)c1ccc(Br)cc1	·	·	·	·	·	–
O=C(O)CCSc1ncnc2nc[nH]c12	·	·	–[13.5 µM]	–[14.2 µM]	·	·
Cc1ccc(C(C)C)cc1S(=O)(=O)NCc1cccnc1	–	–	20µM	–	–	–
CCc1cccc(C)c1NC(=O)CC1Oc2ccc(C)cc2NC1=O (configuration not stated)	–	·	·	·	·	–
O=C(N/N=C/c1cc([N+](=O)[O-])ccc1O)c1cccc2ccccc12	–	·	·	·	·	–
